The source of these data is PubChem BioAssay AID652039 (The Scripps Research Institute Molecular Screening Center, 2013).

Hit rate of the full screen: of about 370,000 compounds, about 3,300 (0.89%) were called active. The entries come from a sample that favours actives as a whole. Unmarked numbers belong to inactive results.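 The calls were made as follows: active = activation above the mean of all tested compounds plus 3 SD, computed per campaign excluding outliers beyond control limits (cut at about 13% in these data); inactive = the rest.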

The test deals with Kallikrein-7 (Homo sapiens) (UniProt P49862). Nature of the test: proKLK7 zymogen activators, primary screen, biochemical, fluorescence intensity (AID 652039). Conditions: purified proKLK7, EDANS-DABCYL substrate fluorescence; at 7 µM; active compounds read high; 100% is mature enzyme control, 0% vehicle.
Sequence of Kallikrein-7 (Homo sapiens) (P49862 whole entry, looked up): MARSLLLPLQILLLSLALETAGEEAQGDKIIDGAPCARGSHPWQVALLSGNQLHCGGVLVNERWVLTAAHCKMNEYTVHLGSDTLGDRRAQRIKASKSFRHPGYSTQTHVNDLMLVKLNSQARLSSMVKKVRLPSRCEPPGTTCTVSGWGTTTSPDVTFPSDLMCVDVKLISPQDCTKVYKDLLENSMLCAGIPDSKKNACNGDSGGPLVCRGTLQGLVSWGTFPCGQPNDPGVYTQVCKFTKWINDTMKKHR
On to `COc1ccccc1CNC(=O)COC(=O)CNS(=O)(=O)c1ccc(NC(C)=O)cc1`, for which the activation was -0.12%.

In the case of `COc1ccc(C#CCNCc2ccc(OC)cc2OC)cc1`, the activation is 0.52%. In the case of `COc1ccc(CCC(=O)Nc2ccc(Cl)c(S(=O)(=O)N3CCOCC3)c2)cc1OC` it was 0.18%; in that of `CCOc1ccccc1C1C(C(=O)OC)=CN(C)C=C1C(=O)OC`, 46.1% (active). Take `COc1cc(C(=O)OC2CCOC2=O)c([N+](=O)[O-])cc1OC` (stereo not drawn): the activation is -0.39%. `Cc1ccc(-n2c(SCC(=O)Nc3cccc4ccccc34)nnc2-c2ccco2)cc1`: the activation is -0.44%. In the case of `Cc1ccc2nc(-c3ccc(CN4CCC(n5cc(-c6ccccc6)[nH]c5=O)CC4)cc3)c(-c3ccccc3)nc2c1` it was -16.7%; in that of `O=c1oc2c(CN3CCCCC3)c(O)ccc2c2c1CCCCC2`, 68.2% (active).

On to `Cc1ccc(-n2c(SCC(=O)Nc3ccc(S(=O)(=O)Nc4nccs4)cc3)nnc2-c2ccncc2)cc1`, for which the activation was 0.08%. Turning to `O=C(O)c1ccc2c(c1)C(=O)N(c1ccc(/C=C/C(=O)c3ccccc3)cc1)C2=O`, the activation is 108% (active). Consider `Cc1ccc(Cn2cc(CN3[C@@H](C)COc4cc(Br)ccc4S3(=O)=O)nn2)cc1`, for which the activation was 0.74%. For `O=C(Nc1nncs1)c1cccc(S(=O)(=O)N2CCCCC2)c1`, the activation is 0.4%. In the case of `Cc1ccc(Cn2cc(CN3[C@@H](CC(C)C)COc4ccc(Cl)cc4S3(=O)=O)nn2)cc1`, the activation is 0.91%. In the case of `COc1ccccc1C(=O)COC(=O)CNS(=O)(=O)c1ccc(NC(C)=O)cc1` it was 0.48%; in that of `Cc1ccc2nc3c(cc(C(=O)NCCc4ccccc4)c(=N)n3CC3CCCO3)c(=O)n2c1` (stereo not drawn), 25.4% (active); in that of `CC(C)CCNc1nc(N2CCCC2)c2c(c1C#N)CCN(C)C2`, -0.46%. As for `Cc1ccc(C(=O)c2coc3ccc(O)c(CN(C)C)c23)cc1`, the activation was 0.08%. With `CCCCNC(=O)CCn1c(=O)c2ccccc2n(Cc2cc(C)ccc2C)c1=O`, the activation is -0.3%.

As to `CN(CC(=O)Nc1ccc(Cl)cc1)CC(=O)Nc1cccc2ccccc12`, the activation is 0.06%.

Regarding `Cc1cc(=O)oc2c1ccc1ccccc12`, the activation is -3.76%. Consider `O=C(NCCCN1CCCC1=O)c1ccc(S(=O)(=O)Nc2ccccc2)cc1`, for which the activation was -0.77%. On to `O=C(Oc1c(-c2ccco2)oc2ccccc2c1=O)c1cccnc1`, for which the activation is 18.9% (active). Take `CC(=O)N1C(=O)C2(Nc3ccccc3N2)c2ccccc21`: the activation was -5.83%. On to `CN(C(=O)C1CCOC1)c1nnc(-c2cccnc2)s1` (stereo not drawn), for which the activation was 1.7%. Regarding `CNc1cncc(-c2cccc(C(=O)N3CCOCC3)c2)n1`, the activation is 49.4% (active). The same measure for `CN[C@H]1C[C@H]2c3cc(N4CCOCC4)ccc3CCN2C[C@H]1[C@H](C)O`: -0.23%; for `CC1(C)CC(=O)CC2(C1)NCC(c1ccccc1Cl)c1c2[nH]c2ccccc12` (stereo not drawn): 0.29%; for `O=C(C1CCN(S(=O)(=O)c2ccccc2)CC1)N1CCN(C2CCCCC2)CC1`: 0.53%. For `CN(CCc1ccccn1)S(=O)(=O)c1ccc2c3c(cccc13)C(=O)N2`, the activation is 41.6% (active). Regarding `Cc1cccc(C(=O)Nc2c(-c3ccc(F)cc3)nc3ncccn23)c1`, the activation was 8.91%. In the case of `CCc1c(C)c2ccc(OC3CCCCC3=O)cc2oc1=O` (stereo not drawn) it was 1.85%. On to `COc1ccccc1CCNC(=O)C1CCN(c2nc(C)cc(C)n2)CC1`, for which the activation is -0.66%. In the case of `O=C1OCCN1C(=O)[C@H]1[C@H](c2ccc(Cl)cc2)C(c2cccc(Cl)c2)=NN1c1ccc(Br)cc1` it was -322%; in that of `Cc1ccc(-c2nc(C3CCCN(S(=O)(=O)c4ccc(Br)s4)C3)no2)cc1` (stereo not drawn), 0.38%; in that of `COc1ccc2c(c1)CN1CN(CCc3ccccc3)S(=O)(=O)CC21` (stereo not drawn), -0.32%.

For `C/C(=C\c1ccccc1)C1NC(=O)c2c(sc3c2CCCC3)N1` (stereo not drawn), the activation was 12.6% (active).

As to `CCCCCCN1CCS(=O)(=O)N(Cc2ccc(C(F)(F)F)cc2)C(C(=O)OC)C1` (stereo not drawn), the activation is 0.5%. In the case of `O=C(CSc1ncccn1)NC(=O)NCc1ccccc1` it was -0.82%; in that of `CC(=O)N1CCc2cc(S(=O)(=O)NCCC(=O)N3CCCC3)ccc21`, 0.03%. In the case of `CCc1ccccc1NC(=O)CSc1nnc(-c2cccs2)o1`, the activation was 0.68%. As for `COC(=O)c1cc(N2CCNCC2)nc2ccccc12`, the activation is 78.9% (active).

On to `CC(C)Oc1ccc(CCc2nnc(SCC(=O)O)n2-c2ccccc2)cc1`, for which the activation is 0.35%. Take `Cc1nc2ccc(C(=O)N3CCN(C(=O)C(C)(C)C)CC3)cc2n1C1CCCC1`: the activation was -0.33%. For `O=C(NCc1ccc(Cl)cc1)C1CCCN(c2nc3ccccc3o2)C1` (stereo not drawn), the activation was 0.03%.

For `C=CCN1C(C(=O)OC)CN(Cc2cn(Cc3ccccc3)nn2)CCS1(=O)=O` (stereo not drawn), the activation was 0.39%.

Consider `Cc1ccc(NS(=O)(=O)c2ccc3c(c2)NC(=O)CO3)cc1`, for which the activation was -0.54%. Take `CCN1CCN(C(=O)CN(C)S(=O)(=O)c2ccc(OC)cc2)CC1`: the activation is -0.44%. In the case of `Clc1ccc(C(Cn2ccnc2)OCc2ccsc2Cl)c(Cl)c1` (stereo not drawn), the activation is 0.44%.

For the molecule `C[C@@H](Nc1nc(-c2ccccc2)nc2c1oc1ccccc12)C(=O)O`, the activation was -0.64%. As for `CC(=O)N1CCN(S(=O)(=O)c2cccc(C(=O)NC3CCC(C)CC3)c2)CC1` (stereo not drawn), the activation was -0.34%. Turning to `O=C(NC1CCCC1)C1CSCCS(=O)(=O)N1Cc1ccccc1` (stereo not drawn), the activation was 0.33%. As to `CC(C)CSc1nnc(-c2cccnc2)n1Cc1ccccc1`, the activation is -0.36%. As to `CN(C(=O)c1ccccc1)c1nccnc1C#N`, the activation was -0.08%. `CN1c2ccccc2-c2nc3ccccc3n2C1c1ccco1` (stereo not drawn): the activation is 35.6% (active). For the molecule `CCOC(=O)N1CCN(C(=O)C[C@H]2C[C@@]3(C(=O)OC)C(=C[C@H](C(C)(C)C)O[C@@H]3C)N(Cc3ccc(Cl)cc3Cl)C2=O)CC1`, the activation was 0.88%. For the molecule `COc1cc(C)ccc1OCC(=O)OCC(=O)c1ccc[nH]1`, the activation was -0.43%. As to `CCCCc1cc(=O)oc2cc(C)cc(OCc3nn[nH]n3)c12`, the activation is 12.8% (active). In the case of `COc1ccc(-c2onc(C)c2-c2ccc3c(c2)OCCO3)c(O)c1`, the activation was -0.06%.
